# This is one part of a sample in which hits are shown more often than they occur.
# hNpr1 antagonist: blocks ANP-stimulated signaling of human Npr1 receptor. P16066. HEK293 hNpr1 GloSensor cGMP, ANP-stimulated luminescence. Potency, µM (titrated, usually from 46.3 µM), without a hit: at the top dose activity change, negative = inhibition, most hits filed as inhibitors. actives 1.6% (n = 76,000). AID 1347048; also: % is scaled to controls: 0 for no effect and ±100 for the full control effect; nearly all actives have a fitted effect of over 60% in size
#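 Compound pre-incubated 30 min at room temperature on GloSensor-loaded HEK293 cells stably carrying hNpr1 and the pGS-40F cGMP biosensor. Stimulation uses hNppA at 0.1 nM final; luminescence is taken at baseline and 20 min post-agonist.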
# GPT2 inhibitor: GPT2 alanine aminotransferase inhibition; Q8TD30; Recombinant GPT2, coupled pyruvate oxidase/HRP Amplex Red fluorescence; Potency, µM (series often up to 57.7 µM), for inactives: at the top dose activity change, negative = inhibition, most hits filed as inhibitors; actives 0.25% (n = 100,000); AID 1671188; active = well fitted inhibition curve with a large enough effect; inconclusive = small, poorly fitted or top-dose-only effect; also: % is scaled to controls: 0 for no effect and ±100 for the full control effect; nearly all actives have a fitted effect of over 60% in size
# Target sequence (Q8TD30 whole entry, looked up): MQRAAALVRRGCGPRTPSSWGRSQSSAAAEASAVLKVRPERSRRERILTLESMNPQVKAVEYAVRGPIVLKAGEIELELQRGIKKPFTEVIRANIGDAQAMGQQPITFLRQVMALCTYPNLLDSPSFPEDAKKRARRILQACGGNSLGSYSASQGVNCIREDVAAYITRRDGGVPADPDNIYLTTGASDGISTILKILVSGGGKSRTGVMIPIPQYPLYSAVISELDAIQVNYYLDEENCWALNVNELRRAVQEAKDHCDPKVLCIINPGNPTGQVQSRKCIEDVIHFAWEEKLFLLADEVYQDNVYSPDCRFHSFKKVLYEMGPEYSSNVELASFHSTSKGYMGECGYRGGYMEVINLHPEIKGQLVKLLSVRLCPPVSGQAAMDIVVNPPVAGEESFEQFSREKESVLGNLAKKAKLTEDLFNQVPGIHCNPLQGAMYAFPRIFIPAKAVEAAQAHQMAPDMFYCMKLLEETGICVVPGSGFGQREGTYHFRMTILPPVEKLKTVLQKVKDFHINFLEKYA
#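 Inhibition is scored from Amplex Red fluorescence generated when pyruvate oxidase and HRP act on pyruvate released by GPT2. Reactions contain 10ng/uL enzyme, 250uM a-KG and 2mM L-alanine and run 30 min at room temperature.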
# Npr1 antag conf: confirmation of human Npr1 natriuretic peptide receptor antagonists; HEK293 hNpr1 cGMP GloSensor luminescence, ANP-stimulated; actives 76% (n = 1,400); AID 1347044; Potency, µM (series often up to 57.6 µM), for inactives: top-dose activity change, negative = inhibition, usual class: inhibitors; shares compounds with hNpr1 antagonist; also: nearly all actives have a fitted effect of over 70% in size
# NPR2 antag: hNpr2 antagonism, selectivity versus Npr1; actives 67% (n = 1,400); Potency, µM (series often up to 57.6 µM), without a hit: top-dose activity change, negative = inhibition, usual class: inhibitors; shares compounds with hNpr1 antagonist; HEK293 hNpr2 GloSensor cGMP luminescence, CNP-stimulated; also: nearly all actives have a fitted effect of over 70% in size
# FLuc counter: inhibits firefly luciferase, false Npr1 antagonist flag; AID 1347047; Potency, µM (titrated, usually from 57.6 µM), without a hit: top-dose activity change, negative = inhibition, most hits filed as inhibitors; shares compounds with hNpr1 antagonist; purified FLuc enzyme, luminescence, Km substrate; actives 0.7% (n = 1,400); active = well fitted inhibition curve with a large enough effect; inconclusive = small, poorly fitted or top-dose-only effect; also: series mostly up to about 58 µM; 0% is about no effect
# GloSensor ctrl: control cell line activity, Npr1 antagonist counter-screen | shares compounds with hNpr1 antagonist | HEK293 GloSensor cGMP, SNP-stimulated, luminescence | Potency, µM (series often up to 57.6 µM), for inactives: top-dose activity change, negative = inhibition, most hits filed as inhibitors | actives 69% (n = 1,400); also: % is scaled to controls: 0 for no effect and ±100 for the full control effect; nearly all actives have a fitted effect of over 70% in size
# Active calls of the source: *; i = inactive; ? = inconclusive; / = no result given; [ ] = dose if it differs, or a comment. Unless noted, calls follow the shape of the full dose curve. Potency is read from the fitted curve at half-maximal effect.
SMILES,hNpr1 antagonist,GPT2 inhibitor,Npr1 antag conf,NPR2 antag,FLuc counter,GloSensor ctrl
O=C(CCC1CCCN(S(=O)(=O)c2ccccc2)C1)NCC1CCCCC1 (stereo not drawn),?,i,/,/,/,/
CCn1c2c(c(=O)n1Cc1ccccc1)CCN(Cc1c[nH]c3ccccc13)C2,-1%[70.6 µM],-7%[88.5 µM],/,/,/,/
CN(C)c1ccc(C(=O)NCC2CCN(c3cc(-c4ccc(Cl)cc4)[nH]n3)CC2)cc1,?,-11%,?,?,-30%,?
CCc1ccccc1NC(=O)C1CN(S(=O)(=O)c2cccnc2)CC12CCCCC2 (stereo not drawn),-5%,0%,/,/,/,/
O=C(NCCc1cnc[nH]1)C1CC(=O)N(c2n[nH]c3cc(Br)ccc23)C1 (stereo not drawn),0%,4%,/,/,/,/
O=C(Nc1ccc(Oc2ccccc2)cc1)O[C@@H]1CO[C@H]2[C@@H]1OC[C@@H]2NC(=O)c1ccc(C(F)(F)F)cc1,11µM*,?,22µM*,14µM*,-2%,15µM*
COCC1CCN(c2ccc(-c3nc(CCCc4ccccc4)no3)cn2)C1 (stereo not drawn),?,-1%[11.5 µM],/,/,/,/
O=C(c1cccc(F)c1)N1CCC(n2cc(-c3nc(-c4ccccc4)no3)nn2)C1 (stereo not drawn),-5%,i,/,/,/,/
COc1ccccc1CC(=O)N1CCC(n2cc(-c3nc(-c4ccccc4)no3)nn2)CC1,0%,i,/,/,/,/
COc1ccc(CCC(=O)N2CCC[C@H]2c2nc(-c3ccccc3Cl)no2)cc1,13µM*,i,24µM*,?,-6%,27µM*
C[C@]1(CO)[C@H]2Cc3sc(NC(=O)c4ccc(F)cc4)nc3[C@@H](CC(=O)NCc3cccs3)[C@]2(C)CC[C@H]1O,-17%,-6%,/,/,/,/
COC(=O)[C@@H]1Cc2ncn(Cc3ccc(Cl)cc3)c2CN1Cc1cccc(C#N)c1,?,i,?,?,-1%[86.2 µM],?
CC(C)C1CN(C(=O)OC(C)(C)C)CCN1 (stereo not drawn),/,i,/,/,/,/
C[C@](Cc1ccc(O)c(O)c1)(NN)C(=O)O,/,4%,/,/,/,/
CN(C)C[C@@H]1CN(c2ncccn2)C[C@H]1NC(=O)c1ccc2[nH]ccc2c1,1%,i,/,/,/,/
O[C@@H]1CC(CNCc2cccc(Cl)c2)(COc2ccccc2)C[C@@H]1O (stereo partly drawn),-28%[70.6 µM],-10%[88.5 µM],?,31µM*,-7%[86.2 µM],-27%[86.2 µM]
O=c1[nH]c(N2CCOCC2)nc2c1CCN(Cc1ccccc1C(F)(F)F)CC2,4%,i,/,/,/,/
N#Cc1ccc(CN2CCc3nc(C(=O)NCc4cccc(F)c4)oc3CC2)cc1,?,0%[88.5 µM],40µM*,?,3%[86.2 µM],31µM*
CC(=O)NC1(C)CN(c2ccc(OC(F)(F)F)cc2)C1,-13%[70.6 µM],-9%[88.5 µM],/,/,/,/
O=C(O)c1ccc(CN2CCOC[C@H]2c2ncc(-c3ccc(F)cc3)[nH]2)cc1,4%[70.6 µM],i,/,/,/,/
COc1ccc(CN2CCNc3cc(Nc4ccccc4)ncc3C2)cc1,-30%[70.6 µM],2%[88.5 µM],/,/,/,/
O=C(CN1CCCc2nc(-c3ccccc3)ncc2C1=O)NCCc1c[nH]c2ccccc12,10µM*,3%,27µM*,?,-10%,22µM*
OCC1CN(c2ccncn2)CC12CCN(Cc1cc(F)c(F)c(F)c1)CC2 (stereo not drawn),?,-1%,?,-28%,-1%,-28%
COc1ccc(Nc2cnc3ccc(N(C)Cc4cccnc4)nn23)cc1,-15%[70.6 µM],1%[88.5 µM],/,/,/,/
Cc1nc2c(c(-c3ccc(O)cc3)n1)CN(C(=O)c1ccc(F)cc1)CCC2,0%,-4%,/,/,/,/
SMILES,hNpr1 antagonist,GPT2 inhibitor,Npr1 antag conf,NPR2 antag,FLuc counter,GloSensor ctrl
CNC(=O)c1cccc(Nc2ncc3c(n2)CN([S+](=O)([O-])c2cccc(OC)c2)CCN3)c1,4%,i,/,/,/,/
Fc1ccc(CN2CCOC[C@H]2c2ncc(-c3ccc(F)cc3)[nH]2)cc1,?,-6%[88.5 µM],?,?,0%[86.2 µM],?
COc1ccc(C(=O)N2CCCN(c3cc(-c4ccc(F)cc4)[nH]n3)CC2)c(C)c1,5.6µM*,?,11µM*,12µM*,0%,6.9µM*
COc1ccc(-c2cc(N3CCCN(C(=O)c4ccc(Cl)cc4)CC3)n[nH]2)cc1,0%,-5%,/,/,/,/
O=C(Nc1ccc(F)cc1)c1cc2n(n1)CC(c1ccc3c(c1)OCO3)OC2 (stereo not drawn),13µM*,-24%,22µM*,34µM*,-16%,?
Cc1cccc(OCC(=O)N[C@@H]2CN(c3ncccn3)C[C@H]2CN(C)C)c1,-3%,-18%,/,/,/,/
COc1ccc(-c2noc(Nc3ccc(OC)c(OC)c3)n2)cc1,-14%,i,/,/,/,/
O=C(Nc1cccc2ccccc12)O[C@@H]1CO[C@H]2[C@@H]1OC[C@@H]2NC(=O)c1ccco1,-6%[70.6 µM],-5%[88.5 µM],/,/,/,/
O=C(c1ccc2nccnc2c1)N1CCn2nc(Cc3ccccc3)cc2C1,-2%,i,/,/,/,/
Oc1ccc(-c2nc(C3CC3)nc3c2CN(CC2CCCCC2)CC3)cc1,2%,-11%,/,/,/,/
O=C(NCc1ccc(Cl)cc1)c1cc2n(n1)CC(c1ccc3c(c1)OCO3)OC2 (stereo not drawn),-27%,-16%,/,/,/,/
NC(=O)c1cccc(-c2cc3c(cn2)CN(Cc2ccccc2)CCN3)c1,-2%[70.6 µM],3%[88.5 µM],/,/,/,/
c1ccc(CN2C[C@H]3CCN(C4CCOCC4)C[C@H]32)cc1,5%,5%,/,/,/,/
Cc1nn2c(c1-c1cccnc1N1CCOCC1)N(C(=O)Cc1cccc(Cl)c1)CCC2,-21%,1%,-27%,?,0%,7%
O=C(c1cccc(Br)c1)N1CCN(c2cc(-c3ccc(Cl)cc3)[nH]n2)CC1,?,i,24µM*,?,-1%,?
COc1ccc(CN2C[C@@H](F)[C@@H](OCc3nc4ccc(C(F)(F)F)cc4[nH]3)C2)cn1,32µM*,?,28µM*,31µM*,-12%[86.2 µM],?
O=C(CCCc1ccccc1)N1CCC(Cc2noc(-c3ccccc3)n2)C1 (stereo not drawn),/,3%,/,/,/,/
COc1ccc(CCNC(=O)c2ccc(Cn3ccn4nc5c(c4c3=O)CCCC5)cc2)cc1OC,?,-3%,/,/,/,/
COc1ccc(S(=O)(=O)N2CCC3(CC2)CC(N(C)Cc2ccccc2)CCO3)cc1 (stereo not drawn),11µM*,i,27µM*,?,1%,?
O=C(c1ccc2nnc(-c3ccoc3)n2c1)N1CCOCC1,/,i,/,/,/,/
Cc1nn2c(c1-c1cccnc1N1CCOCC1)N(CCc1ccccc1)CCC2,4µM*,i,35µM*,31µM*,-6%[86.2 µM],?

# Assay outcomes as filed in PubChem.
